Values joined by “and” are separate entries in the source; they are usually repeats but may differ in a detail not shown here. Identical values can stand only once. The panel holds about 83,000 compounds, 20% with a hit somewhere; the sample as a whole holds those more often.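 The test compound was applied at a single concentration to cells in 96-well plates for 48 hours, and percent growth was recorded.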 Active and inactive are the calls of the source. How the source made its calls: active means growth percent below 10; inactive means the rest.

The test system of the assay is MCF7 breast. The assay is described as follows: NCI-60 one-dose screen, 48 h (100 = growth as untreated, 0 = no growth, -100 = all killed). The following applies: 10 µM unless noted.
`C/C=C1\NC(=O)[C@H]2CSSCCC=C[C@H](CC(=O)N[C@H](C(C)C)C(=O)N2)OC(=O)[C@H](C(C)C)NC1=O`: the growth was -73.3% [0.1 µM] (active) and -95.5% [0.1 µM] (active).

Take `CC1CC(C(=O)OC2OC(COC3OC(CO)C(OC4OC(C)C(O)C(O)C4O)C(O)C3O)C(O)C(O)C2O)C2CCC3(C)C(=CCC4(C)C3CCC3C(C)(CO)C(O)C(O)CC34C)C2C1C` (centres undefined): the growth was -87.6% [100 µM] (active) and -100% [100 µM] (active).

Take `COc1ccc2nc(NC(=O)/C(C#N)=C/c3ccccc3)sc2c1`: the growth was 4.79% [100 µM] (active) and 1.62% [100 µM] (active).

As for `COc1ccc(/C=c2\[nH]c3nc(=O)c(N4CCOCC4)c(N)n3c2=O)cc1`, the growth was 56.5% [100 µM] (inactive) and 43.7% [100 µM] (inactive).

In the case of `CC(=O)C1=C(C)N2C(=NC3=C(CCc4ccccc43)C2c2cccc(Br)c2)S1` (centres undefined), the growth is 35.9% [100 µM] (inactive) and 33.8% [100 µM] (inactive).

`CC(C)=CC(O)C/C(C)=C/CC/C(C)=C/CCC1(C)C(CCCO)/C(=C(/C)C=O)CCC1(C)O` (centres undefined): the growth is -22.6% [100 µM] (active) and -6.67% [100 µM] (active).

As for `CCOC(=O)C(=O)C(CCC(=O)c1ccc2ccccc2c1O)C(=O)OCC` (centres undefined), the growth is 69.9% [100 µM] (inactive) and 81.3% [100 µM] (inactive).

Consider `COc1c(O)ccc(C2=Cc3ccc(O)cc3OC2)c1OC`, for which the growth was -13.9% [100 µM] (active) and -13.3% [100 µM] (active).

For `O=C1NC(N/N=C\c2ccccc2)=N/C1=C/c1ccccc1`, the growth was -46% [100 µM] (active) and -100% [100 µM] (active).

For `C=C(C)C(=O)OC1CC2(C)OC(=CC2=O)C(C)CC2OC(=O)C(=C)C12` (centres undefined), the growth is -77.3% [100 µM] (active).

For the compound `Fc1ccc(Nc2nc(Cl)c3[nH]cnc3n2)cc1Cl`, the growth is 53.5% [100 µM] (inactive) and 7.87% [100 µM] (active).

For `CCCCCCCCCC(O)CC(=O)c1c(O)cccc1O` (centres undefined), the growth is -63.9% [100 µM] (active) and -46.7% [100 µM] (active).

Take `N#CC(=S)Nc1ccc(F)cc1`: the growth is 13.1% [100 µM] (inactive) and -70.2% [100 µM] (active).

`Cc1ccc(/C=N/Nc2ccccn2)s1`: the growth is 13.4% [100 µM] (inactive) and 0.177% [100 µM] (active).

Regarding `N#C/C=C1\C=CC(O)C(O)C1OC1OC(CO)C(O)C(O)C1O` (centres undefined), the growth is 92.7% [100 µM] (inactive) and 74.4% [100 µM] (inactive).

On to `Clc1c(Cl)c(Cl)c2nn(C3CCCO3)nc2c1Cl` (centres undefined), for which the growth is 15.9% [100 µM] (inactive) and -100% [100 µM] (active).

On to `COc1cc2c(c3c1c(=O)c1ccccc1n3C)C=C([N+](=O)[O-])C(C)(C)O2`, for which the growth was 9.29% [100 µM] (active) and -100% [100 µM] (active).

Turning to `COc1ccc2cc1Oc1ccc(cc1)C[C@@H]1c3cc(c(OC)cc3CCN1C)Oc1c(OC)c(OC)cc3c1[C@H](C2)N(C)CC3`, the growth is 35.9% [100 µM] (inactive) and -90.5% [100 µM] (active).

For the compound `C[C@]12CC[C@@H]3c4ccc(OS(N)(=O)=O)cc4CC[C@H]3[C@@H]1CCC2=O`, the growth was 15.4% [100 µM] (inactive) and 44.8% [100 µM] (inactive).

For the compound `CC(C)(C)c1cc(C2COC(=O)COCCOCC(=O)OCCOCCO2)cc(C(C)(C)C)c1O` (centres undefined), the growth is 70.6% [100 µM] (inactive) and 74.1% [100 µM] (inactive).

For `CC(C)/C(Cl)=N/OC(=O)Nc1cccc(C(F)(F)F)c1`, the growth is -79.5% [100 µM] (active) and -84.4% [100 µM] (active).

In the case of `NC(Cc1ccc(S(=O)(=O)O)cc1)C(=O)NC(Cc1ccc(S(=O)(=O)O)cc1)C(=O)NC(Cc1ccc(S(=O)(=O)O)cc1)C(=O)NC(Cc1ccc(S(=O)(=O)O)cc1)C(=O)O` (centres undefined), the growth is 87.7% [100 µM] (inactive) and 83.5% [100 µM] (inactive).

Consider `CCOc1cc2c(cc1O)C=C[C@@H]1[C@@H]2CC[C@]2(C)[C@@H](O)CC[C@@H]12`, for which the growth is -21% [100 µM] (active) and -100% [100 µM] (active).

Regarding `COc1c2c(c3c(c1OC)c(=O)c1ccccc1n3C)OCO2`, the growth was 81.3% [100 µM] (inactive).

Source of the values: PubChem BioAssay (NCI).
